Inconclusive results are not listed. Values without a mark were called inactive. Calls follow the shape of the dose curve; as a rule, active = well fitted inhibition curve with a large enough effect in the repeat runs; inconclusive = weak or mixed curves; inactive = no such curve, though single readings can be large or run the other way.
Target: Estrogen receptor (Homo sapiens) (UniProt P03372)
Assay: qHTS assay to identify small molecule antagonists of the estrogen receptor alpha (ER-alpha) signaling pathway using the BG1 cell line in the presence of 0.1 nM 17-beta-estradiol (AID 1259244); also: nearly all actives have a fitted effect of over 50% in size
Settings: VM7Luc4E2 (BG1) ERE-luciferase, antagonist mode, 0.1 nM E2, 22 h; series mostly up to 92.4 µM; activity change, negative = inhibition: at the top concentration
Excerpt: National Center for Advancing Translational Sciences [NCATS]
NIH Chemical Genomics Center [NCGC]
U.S. Environmental Protection Agency [EPA]
National Institutes of Environmental Health Sciences [NIEHS]
National Toxicology Program [NTP]
U.S. Food and Drug Administration [FDA]
Estrogen receptor (ER), a member of the nuclear hormone receptor plays an important role in development, metabolic homeostasis and reproduction. Two subtypes of ER, ER-alpha and ER-beta, have similar expression patterns with some uniqueness in both types. Endocrine disrupting chemicals (EDCs) and their interactions with steroid hormone receptors like ER causes disruption of normal endocrine function. Therefore, it is important to understand the effect of environmental chemicals in ER signaling pathway. For identifying ER antagonists, VM7Luc4E2 cell line was used to screen against Tox21 compound libraries.
VM7Luc4E2 cell line (provided by Denison MS, University of California) endogenously express full-length ER-alpha and is stably transfected with a plasmid containing four estrogen responsive elements (ERE) upstream of a luciferase reporter gene. The current screening for identification of ER-alpha inhibitors against Tox21 compound libraries used lower concentration (0.1 nM) of 17beta-Estradiol as a stimulator.
Tox21 Assay Protocol Summary:
VM7Luc4E2 cells were cultured in phenol red free assay medium containing 10% charcoal stripped FBS for 5 days prior to the assay. The cells were dispensed at 4,000 cells/well in 4 uL of assay medium into white wall/solid-bottom 1536-well plates (Corning Life Sciences, Corning, NY) using a Multidrop Combi (ThermoFisher Scientific, Waltham, MA) dispenser. After the assay plates were incubated at 37C and 5% CO2 for 24 hr, 23 nL of compounds dissolved in DMSO, positive controls or DMSO only was transferred to the assay plates by a Pintool station (Kalypsys, San Diego, CA). The transfer of compounds was followed by the addition of 1 uL of 0.1 nM (final concentration) agonist (17beta-Estradiol)/assay medium using a Flying Reagent Dispenser (FRD, Aurora Discovery, San Diego, CA). The plates were incubated at 37C and 5% CO2 for 22 hr. For luciferase reporter gene assay, 4 uL of ONE-Glo reagent (Promega Corporation, Madison, WI) was added to each well using the FRD and after 30 min incubation at room temperature luminescence intensity was measured using ViewLux plate reader (PerkinElmer, Shelton, CT).
% is scaled to controls: 0 for no effect and ±100 for the full control effect.

Chain of Estrogen receptor (Homo sapiens) (P03372 whole entry, looked up): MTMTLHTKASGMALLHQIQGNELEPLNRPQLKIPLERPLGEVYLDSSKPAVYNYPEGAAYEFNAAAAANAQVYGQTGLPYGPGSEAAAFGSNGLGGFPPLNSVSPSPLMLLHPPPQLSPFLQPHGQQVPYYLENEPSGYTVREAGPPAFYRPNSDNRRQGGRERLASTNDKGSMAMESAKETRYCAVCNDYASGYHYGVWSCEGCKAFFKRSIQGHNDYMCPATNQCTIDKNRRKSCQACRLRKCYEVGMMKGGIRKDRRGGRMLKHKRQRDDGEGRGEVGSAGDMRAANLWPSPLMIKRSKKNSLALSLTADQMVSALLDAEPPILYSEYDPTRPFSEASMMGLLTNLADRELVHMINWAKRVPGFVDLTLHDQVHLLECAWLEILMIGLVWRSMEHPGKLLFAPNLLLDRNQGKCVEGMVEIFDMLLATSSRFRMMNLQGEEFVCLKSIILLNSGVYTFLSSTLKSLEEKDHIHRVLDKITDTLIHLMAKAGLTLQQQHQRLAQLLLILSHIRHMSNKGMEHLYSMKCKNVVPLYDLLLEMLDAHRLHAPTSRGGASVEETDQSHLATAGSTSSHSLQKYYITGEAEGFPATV

Row | SMILES | activity change, negative = inhibition
1 | C=CC(=O)NC(C)C | 23.9%
2 | COc1cc(NS(=O)(=O)c2ccc(N)cc2)nc(C)n1 | 2.6% [at 42.5 µM]
3 | CCC(Cl)CC(Cl)C(Cl)C(Cl)C(Cl)C(C)Cl (stereo not given) | 63.4% [at 19 µM]
4 | Nc1c(Cl)cc(Cl)cc1[N+](=O)[O-] | -2.55%
5 | O=C(C(=O)c1ccco1)c1ccco1 | 19.1%
6 | O=C(O)c1cccc(C[C@@H]2COc3ccc(OCc4nc5cc(F)ccc5s4)cc3[C@@H]2O)c1 | 0.589%
7 | CC(C)(C)NCC(O)COc1cccc2c1C[C@H](O)[C@H](O)C2 (stereo not given in full) | -0.518% [at 42.5 µM]
8 | CN1CCCN(C(c2ccccc2)c2ccc(Cl)cc2)CC1 (stereo not given) | -16.2% [at 42.5 µM]
9 | CC(C)C1CCC(C(=O)N[C@H](Cc2ccccc2)C(=O)O)CC1 (stereo not given in full) | -1.6% [at 42.5 µM]
10 | O=C(CCS)OCC(COC(=O)CCS)(COC(=O)CCS)COC(=O)CCS | 0.501%
11 | COC(=O)Nc1nc2ccc(C(=O)C3CC3)cc2[nH]1 | 23.1% [at 42.5 µM]
12 | c1ccc2sc(SSc3nc4ccccc4s3)nc2c1 | 1.45% [at 19 µM]
13 | C=Cc1ccc(OC(C)=O)cc1 | -1.73%
14 | COC(=O)CC(C(C)=O)C(=O)OC (stereo not given) | 0.0247%
15 | CC1C(C)(C)C2=C(C(=O)CCC2)C1(C)C (stereo not given) | 3.34%
16 | COC(OC)OC | -9.38%
17 | CCOC(=O)C(C)O (stereo not given) | 0%
18 | Cc1cccc2sc(N)nc12 | -2.94%
19 | Cc1ccc(N(CC2=NCCN2)c2cccc(O)c2)cc1 | -13.4% [at 42.5 µM]
20 | CC(C)COC(=O)COc1cc(Cl)c(Cl)cc1Cl | -0.75%

Row | SMILES | activity change, negative = inhibition
21 | COc1ccc(CCN(C)CCCN2CCc3cc(OC)c(OC)cc3CC2=O)cc1OC | -6.64% [at 42.5 µM]
22 | COc1cc(S(=O)(=O)Nc2ccccc2)c(OC)cc1N | -9.95%
23 | CS(=O)(=O)c1ccc([C@@H](C[C@H]2CCC(=O)C2)C(=O)Nc2cnccn2)cc1Cl | 9.64%
24 | c1ccc(CCCc2ccncc2)cc1 | -25.2%
25 | Cc1oc(=O)oc1COC(=O)[C@@H]1N2C(=O)[C@@H](NC(=O)[C@H](N)c3ccccc3)[C@H]2SC1(C)C | 12.9% [at 42.5 µM]
26 | CCN(CC)c1cccc(O)c1 | 3.85%
27 | BrC(Br)C(Br)Br | -3.42%
28 | CC(C)(C(=O)c1cccnc1)c1cccnc1 | 0.475% [at 42.5 µM]
29 | CC[C@H]1OC(=O)[C@H](C)[C@@H](O[C@H]2C[C@@](C)(OC)[C@@H](O)[C@H](C)O2)[C@H](C)[C@@H](O[C@@H]2O[C@H](C)C[C@H](N(C)C)[C@H]2O)[C@](C)(O)C[C@@H](C)CN(C)[C@H](C)[C@@H](O)[C@]1(C)O | 0.0242% [at 42.5 µM]
30 | C=CCOC(=O)COCCC(C)C | -14.4%
31 | CC[C@H]1OC(=O)[C@H](C)[C@@H](O[C@H]2C[C@@](C)(OC)[C@@H](O)[C@H](C)O2)[C@H](C)[C@@H](O[C@@H]2O[C@H](C)C[C@H](N(C)C)[C@H]2O)[C@](C)(O)C[C@@H](C)/C(=N\OCOCCOC)[C@H](C)[C@@H](O)[C@]1(C)O | -17.8% [at 42.5 µM]
32 | COc1ccc(-n2nc(C(F)F)cc2-c2ccc(S(C)=O)cc2)cc1 (stereo not given) | 3.27%
33 | COc1ccc(-c2cc(C(F)F)nn2-c2ccc(S(N)(=O)=O)cc2)cc1F | 0.965% [at 42.5 µM]
34 | SCCc1cnccn1 | -0.38%
35 | CC(=O)C(=O)CC(C)C | 0.952%
36 | Nc1ccc(N=Nc2ccc(N)cc2)cc1 | -17.6% [at 42.5 µM]
37 | O=[N+]([O-])c1ccc2ncccc2c1 | 12.5%
38 | CC(C)N=C=NC(C)C | 1.25%
39 | Oc1cccc2[nH]ccc12 | -8.51% [at 42.5 µM]
40 | CSCC[C@H](NC(=O)[C@H](Cc1c[nH]c2ccccc12)NC(=O)CCNC(=O)OC(C)(C)C)C(=O)N[C@@H](CC(=O)O)C(=O)N[C@@H](Cc1ccccc1)C(N)=O | -0.0308% [at 42.5 µM]
